Molecules are shown by their SMILES. About 4,300 (8.3%) of roughly 52,000 compounds were called active. No stated cut-off is given here; in the data, active means survival mostly below about 52% (no sharp cut-off); inactive means mostly above about 56%. Shown is part of a subset that was picked to be rich in actives.

The assay relates to DeltatarO mutant. Put plainly: growth inhibition of S. aureus wild type versus tarO mutant, primary screen, teichoic acid synthesis inhibitors, RN4220, OD600 (AID 463173). Particulars: OD600, 18 h, hits give low values, screened at 18.75 µg/mL (by protocol).
Regarding `COc1ccc(NC(=S)N(Cc2ccco2)Cc2cc3cc(C)c(C)cc3[nH]c2=O)cc1`, the survival is 38% (active).

Consider `CCCCNC(=O)c1cc2c(=O)n3cccc(C)c3nc2s1`, for which the survival was 150% (inactive).

For the compound `COc1ccc(N2CCN(C(=O)Cn3nc(Cc4cccnc4)c4ccccc4c3=O)CC2)cc1`, the survival was 108% (inactive).

`Cc1ccc(C)c(CN2C(=O)c3ccccc3S(=O)(=O)c3ccc(C(=O)N4CCN(c5ccccc5F)CC4)cc32)c1`: the survival was 79% (inactive).

As to `Cc1ccc(-c2nc3cc(Cl)ccc3o2)cc1NC(=O)COc1ccc(F)cc1`, the survival was 53% (inactive).

As to `COc1cc(NC(=O)C2CCCN(S(=O)(=O)c3ccc4c(c3)CCCC(=O)N4)C2)cc(OC)c1` (configuration not stated), the survival was 94% (inactive).

In the case of `Cc1ccn2c(Nc3ccccc3C)c(-c3ccccc3)nc2c1`, the survival was 0% (active).

As for `CN1C(=O)SC(N(CC(N)=O)c2ccccc2)C1=O` (configuration not stated), the survival was 61% (inactive).

For `Cc1ccc(-c2cc(C(=O)NCCc3ccccc3)c3ccccc3n2)cc1C`, the survival was 88% (inactive).

As to `COc1ccc(CCNc2oc(COc3ccc(Cl)cc3)nc2C#N)cc1OC`, the survival was 74% (inactive).

With `Cc1cc(C)c(NC(=O)Nc2csc3c2CCCC3)c(C)c1`, the survival was 78% (inactive).

`Cc1cn(C)c(CC(=O)N2CCN(c3ccccc3F)CC2)c1C(=O)O`: the survival is 89% (inactive).

Consider `CCn1nnc2cc(C(=O)Nc3ccc(C)c(Cl)c3)ccc21`, for which the survival was 54% (inactive).

For `COc1cccc(N2CCN(c3ncc4c(n3)CCN(Cc3ccc(Br)cc3)C4)CC2)c1`, the survival is 79% (inactive).

Consider `CC1CCCN(c2csc3ccccc3c2=O)C1` (configuration not stated), for which the survival is 69% (inactive).

For the compound `CCN(c1ccc(Cl)cc1)S(=O)(=O)c1nnc(NC(=O)C2CCCCC2)s1`, the survival was 74% (inactive).

On to `CCCCN(C)C(=O)Cn1ncc2c([nH]c3ccc(C)cc32)c1=O`, for which the survival was 70% (inactive).

As to `CCOc1ccc(CCNS(=O)(=O)c2cc(Br)cc3c2N(C(C)=O)CC3)cc1OCC`, the survival is 103% (inactive).

`CCC(C)NC(=O)CSc1c2c(nc3cc(Cl)ccc13)CCCC2` (configuration not stated): the survival was 82% (inactive).

As for `CC(=O)c1ccc(NC(=O)Cn2ncc3c(C)n(Cc4ccc(F)cc4)c(C)c3c2=O)cc1`, the survival was 60% (active).

Regarding `Cc1ccc(-n2c(=O)c3c4c(sc3n(CC(=O)c3ccc(Cl)cc3)c2=O)CCC4)cc1C`, the survival was 168% (inactive).

In the case of `CCOC(=O)c1cnc2c(C(F)(F)F)cccc2c1Cl`, the survival is 82% (inactive).

Regarding `Cc1cccc(Nc2nc(Nc3cccc(C)c3)nc(N3CCOCC3)n2)c1`, the survival is 1% (active).

`CC(C)(C)C(=O)N1c2ccccc2CCc2ccccc21`: the survival was 84% (inactive).

Consider `CCN(C(=O)CCc1nc(-c2ccc(C)cc2)no1)c1cc(C)ccc1C`, for which the survival is -4% (active).

`CCc1ccccc1NC(=O)C1CCN(C(=O)N2CC(C)Oc3ccc(Cl)cc32)CC1` (configuration not stated): the survival is 55% (active).

In the case of `COc1cccc(NC(=O)CC(=O)Nc2ccc3nc4n(c(=O)c3c2)CCCCC4)c1`, the survival was 96% (inactive).
